Experiment [1] deals with Wnt5a (protein binding on small-molecule microarray). The experiment can be described thus: Wnt5a binders on small-molecule microarray, primary screen, biophysical, 635/667 nm fluorescence (AID 1142).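 Note: fluorescence read at 667 nm with signal to noise per printed feature.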 Particulars: 635 nm fluorescence, higher = more signal.
The nature of experiment [2]: cell viability in Huh7 cells, primary screen, cytotoxicity control for HCV replication inhibitor project, CellTiter-Glo luminescence, basal, 48 h (AID 1143).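 Note: Huh7 hepatoma cells carrying a hepatitis C replication reporter with no stimulus; test concentration not given here.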 Particulars: Huh7 HCV replicon, higher = more signal, called active from +8 up or from −8 down. On the technique in general: Cellular ATP, detected with luciferase, serves as a proxy for viable cell number.
Experiment [3] in a line: P. aeruginosa biofilm formation inhibitors, primary screen, PAO1 strain, BacTiter-Glo luminescence, LB-PBS (AID 1144). Particulars: 12 h, higher = more signal.
The nature of experiment [4]: CREB reporter modulators without forskolin, primary screen, cell-based, PC12, CRE-LacZ reporter, unstimulated (AID 1145). Particulars: no forskolin, luminescence, 4.5 h, higher = more signal, called active from +8 up or from −8 down.
Experiment [5] can be described thus: CREB reporter modulators under forskolin, primary screen, cell-based, PC12, CRE-LacZ reporter, forskolin-stimulated (AID 1146).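 Note: PC12 cells with 6xCRE LacZ reporter stimulated by forskolin 10 µM; beta-galactosidase reporter signal reflecting CREB driven transcription.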 Conditions: luminescence, 4.5 h, higher = more signal, called active from +8 up or from −8 down.
For experiment [6], the target named is Streptavidin (Streptomyces avidinii) (UniProt P22629). Nature of the experiment: streptavidin binders on small-molecule microarray, primary screen, artefact control for SMM compound annotation, biophysical, 635/667 nm fluorescence (AID 1147).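 Note: signal reflects streptavidin binding to arrayed compounds as a control protein.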 Conditions: streptavidin binding, higher = more signal.
Experiment [7] in a line: small-molecule binders of probe aInhba, primary screen, biochemical, small-molecule microarray, 635/667 nm fluorescence (AID 1148).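 Note: score merges 667nm spot fluorescence with signal-to-noise for antibody binding to printed compounds.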 Particulars: higher = more signal.
In experiment [8] the target is Torsin-1A (Homo sapiens) (UniProt O14656). Nature of the experiment: torsin A binders from cell lysate, primary screen, small-molecule microarray, wild-type, 635/667 nm (AID 1149). Conditions: COS7 hTOR1A-WT lysate, 635 nm fluorescence, higher = more signal.
Experiment [9] has the same target. The experiment can be described thus: small-molecule binders of mutant TOR1A in lysate, primary screen, cell lysate, small-molecule microarray, COS7 lysate, 635/667 nm fluorescence (AID 1150).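 Note: score pools 667 nm emission and signal to noise measuring lysate protein binding.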 Conditions: COS7 hTOR1A mutant lysate, 635 nm fluorescence, higher = more signal.
In experiment [10] the test system is Sonic hedgehog protein (Shh). The experiment can be described thus: small-molecule binders of Shh protein, primary screen, biochemical, small-molecule microarray, 635/667 nm fluorescence (AID 1151).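 Note: Shh protein binding to compounds spotted on small-molecule microarray slides; score combines spot fluorescence intensity with signal-to-noise across triplicate slides.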 Conditions: small-molecule microarray binding, 635 nm fluorescence; higher = more signal.
Experiment [11] in a line: E. coli DRC41 culture turbidity changes, primary screen, E. coli filamentation inducer project, strain DRC41, OD650, 48 h (AID 1152).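 Note: E. coli MC1000 strain DRC41 lacking acrAB efflux pump and sulA.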 Particulars: E. coli DRC41 (acrAB sulA), higher = more signal, called active from +8 up or from −8 down.
Experiment [12] can be described thus: small-molecule binders of probe aLefty1, primary screen, biochemical, small-molecule microarray, 635/667 nm fluorescence (AID 1153).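 Note: score merges spot fluorescence with signal-to-noise ratio from the scanned slide images.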 Conditions: higher = more signal.
Experiment [13] is described as follows: PSAC antagonists in infected red cells, primary screen, cell-based, P. falciparum Indochina, OD700, 1 h (AID 1154). Conditions: P. falciparum Indochina infected RBC osmotic lysis, higher = more signal, called active from +8 up or from −8 down.
Experiment [14] in a line: PSAC antagonists in infected red cells, primary screen, cell-based, P. falciparum Indochina, OD700, 2 h (AID 1155).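 Note: lysis reports solute entry through the parasite surface anion channel PSAC; channel blockers reduce lysis of infected cells.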 Conditions: P. falciparum Indochina infected erythrocytes, osmotic lysis OD700; higher = more signal, called active from +8 up or from −8 down.
Experiment [15] in a line: osmotic lysis modulators in infected erythrocytes, primary screen, PSAC antagonist project, cell-based, P. falciparum Indochina, OD700, 3 h (AID 1156). Conditions: higher = more signal, called active from +8 up or from −8 down.
A short description of experiment [16]: PSAC antagonists in infected red cells, primary screen, cell-based, P. falciparum Indochina, OD700, 18 h (AID 1157). Particulars: P. falciparum Indochina infected erythrocytes, osmotic lysis OD700, 18 h; higher = more signal, called active from +8 up or from −8 down.
Experiment [17] in a line: modulators of S6 phosphorylation in cells, primary screen, cell-based, A549, cytoblot, luminescence, serum-stimulated (AID 1158).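 Note: serum-stimulated A549 lung adenocarcinoma cells; signal is phosphorylated S6 detected by cytoblot immunostaining with HRP secondary.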 Particulars: A549 phospho-S6 cytoblot, 5 h, higher = more signal.
The target of experiment [18] is NADPH oxidase 2 (Homo sapiens) (UniProt P04839). Nature of the experiment: NOX2-dependent H2O2 signal modulators, primary screen, NOX inhibitor project, cell-based, HEK293-NOX2, PMA-stimulated, Amplex Red fluorescence (AID 1159). Note: test concentration not given here. Particulars: 45 min, higher = more signal, called active from +8 up or from −8 down.
Experiment [19] concerns the target NADPH oxidase 4 (Homo sapiens) (UniProt Q9NPH5). The experiment can be described thus: NOX4-dependent H2O2 signal modulators, primary screen, NOX inhibitor project, cell-based, HEK293-NOX4, tetracycline-induced, Amplex Red fluorescence (AID 1160). Particulars: 45 min, higher = more signal, called active from +8 up or from −8 down.
Experiment [20] addresses NADPH oxidase 5 (Homo sapiens) (UniProt Q96PH1). The experiment can be described thus: NOX5-dependent H2O2 signal modulators, primary screen, NOX inhibitor project, cell-based, HEK293-NOX5, Amplex Red fluorescence (AID 1161). Particulars: HEK293-NOX5, ionomycin, 45 min, higher = more signal.

SMILES strings stand for the structures. Calls of active or inactive are those of the source. Unless noted, the rule behind the calls is not given here.

NADPH oxidase 5 (Homo sapiens), sequence (Q96PH1 whole entry, looked up): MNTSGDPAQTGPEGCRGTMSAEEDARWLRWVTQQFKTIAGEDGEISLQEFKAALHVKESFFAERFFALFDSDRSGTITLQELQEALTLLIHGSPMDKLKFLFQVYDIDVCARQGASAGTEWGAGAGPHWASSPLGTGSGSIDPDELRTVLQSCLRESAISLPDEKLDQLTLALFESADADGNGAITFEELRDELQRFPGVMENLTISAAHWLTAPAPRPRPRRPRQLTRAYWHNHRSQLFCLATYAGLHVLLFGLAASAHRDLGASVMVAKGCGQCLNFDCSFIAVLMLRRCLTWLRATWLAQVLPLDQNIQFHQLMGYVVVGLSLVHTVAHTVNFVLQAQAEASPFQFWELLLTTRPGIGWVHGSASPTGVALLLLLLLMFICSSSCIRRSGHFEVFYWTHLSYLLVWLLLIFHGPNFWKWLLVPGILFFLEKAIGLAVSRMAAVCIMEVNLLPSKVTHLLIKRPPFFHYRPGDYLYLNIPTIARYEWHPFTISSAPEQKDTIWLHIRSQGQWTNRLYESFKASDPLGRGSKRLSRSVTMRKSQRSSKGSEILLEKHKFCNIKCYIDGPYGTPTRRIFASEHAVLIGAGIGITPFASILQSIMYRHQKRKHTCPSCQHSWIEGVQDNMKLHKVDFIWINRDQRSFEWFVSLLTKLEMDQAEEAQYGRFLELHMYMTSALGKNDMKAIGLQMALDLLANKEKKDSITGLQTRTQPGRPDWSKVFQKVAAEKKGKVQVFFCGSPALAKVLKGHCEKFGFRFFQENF
NADPH oxidase 2 (Homo sapiens), sequence (P04839 whole entry, looked up): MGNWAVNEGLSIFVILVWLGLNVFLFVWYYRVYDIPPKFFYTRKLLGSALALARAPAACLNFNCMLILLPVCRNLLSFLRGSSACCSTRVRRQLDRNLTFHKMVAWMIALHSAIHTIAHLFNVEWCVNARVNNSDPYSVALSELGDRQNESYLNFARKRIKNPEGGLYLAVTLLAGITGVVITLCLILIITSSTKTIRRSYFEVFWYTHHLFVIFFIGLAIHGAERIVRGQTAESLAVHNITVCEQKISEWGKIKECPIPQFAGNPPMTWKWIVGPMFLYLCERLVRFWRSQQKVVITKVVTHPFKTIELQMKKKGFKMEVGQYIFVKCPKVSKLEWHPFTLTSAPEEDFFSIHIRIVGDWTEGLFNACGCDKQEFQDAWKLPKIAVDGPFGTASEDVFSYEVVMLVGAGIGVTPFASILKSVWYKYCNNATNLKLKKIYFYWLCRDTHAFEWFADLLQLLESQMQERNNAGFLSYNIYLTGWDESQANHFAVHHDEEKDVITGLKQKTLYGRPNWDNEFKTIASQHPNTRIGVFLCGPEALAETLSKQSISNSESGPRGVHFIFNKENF
Streptavidin (Streptomyces avidinii), sequence (P22629 whole entry, looked up): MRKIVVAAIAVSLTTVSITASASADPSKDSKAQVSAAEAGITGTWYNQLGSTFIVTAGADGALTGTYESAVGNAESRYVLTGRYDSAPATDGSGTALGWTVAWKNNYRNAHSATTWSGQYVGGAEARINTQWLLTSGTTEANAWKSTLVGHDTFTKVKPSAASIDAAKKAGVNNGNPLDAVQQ
NADPH oxidase 4 (Homo sapiens), sequence (Q9NPH5 whole entry, looked up): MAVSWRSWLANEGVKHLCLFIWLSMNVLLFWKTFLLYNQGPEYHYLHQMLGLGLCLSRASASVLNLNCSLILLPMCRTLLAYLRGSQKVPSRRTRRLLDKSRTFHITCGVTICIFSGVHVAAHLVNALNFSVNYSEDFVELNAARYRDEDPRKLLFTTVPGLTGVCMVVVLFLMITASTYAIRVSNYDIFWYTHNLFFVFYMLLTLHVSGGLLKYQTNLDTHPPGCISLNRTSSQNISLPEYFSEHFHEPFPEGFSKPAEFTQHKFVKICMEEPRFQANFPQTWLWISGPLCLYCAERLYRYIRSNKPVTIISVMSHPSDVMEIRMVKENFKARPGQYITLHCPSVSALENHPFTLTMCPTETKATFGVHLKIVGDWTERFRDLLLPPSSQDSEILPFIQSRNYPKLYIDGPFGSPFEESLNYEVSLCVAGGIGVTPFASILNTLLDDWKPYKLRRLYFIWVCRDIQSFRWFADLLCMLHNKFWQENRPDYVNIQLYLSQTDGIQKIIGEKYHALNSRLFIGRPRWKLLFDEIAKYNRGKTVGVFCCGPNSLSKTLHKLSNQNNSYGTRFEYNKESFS
Torsin-1A (Homo sapiens), sequence (O14656 whole entry, looked up): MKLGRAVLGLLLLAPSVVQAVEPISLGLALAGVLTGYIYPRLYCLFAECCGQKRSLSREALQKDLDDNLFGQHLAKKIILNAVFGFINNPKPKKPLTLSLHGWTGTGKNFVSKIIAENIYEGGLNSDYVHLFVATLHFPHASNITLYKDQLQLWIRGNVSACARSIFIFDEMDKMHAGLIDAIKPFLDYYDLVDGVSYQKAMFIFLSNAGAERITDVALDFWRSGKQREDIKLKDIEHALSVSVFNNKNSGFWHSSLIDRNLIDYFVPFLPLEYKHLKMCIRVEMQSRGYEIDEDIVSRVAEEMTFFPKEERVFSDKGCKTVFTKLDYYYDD

For `CC1CC/C=C\[C@H]2OC34C=CCN(Cn5nnc6ccccc65)C(=O)[C@H]3N(CCCCCCO)C(=O)[C@@H]4C2C(=O)O1` (stereo not given in full), the composite z-score was -0.755 in [1]; -0.399 in experiment [6]; -0.12 in experiment [7]; -1.51 with Torsin-1A (Homo sapiens) [8]; -1.11 with Torsin-1A (Homo sapiens) [9]; -0.415 in experiment [10]. Moreover, the composite z-score in experiment [12] turned out to be 0.0999. Besides, the z-score is 0.835 (inactive) in experiment [2]; -1.18 (inactive) in experiment [3]; -0.0859 (inactive) in [4]; 0.19 (inactive) in experiment [5]; 0.699 (inactive) in [11]; 0.59 (inactive) in [13]. For the same molecule, the z-score in [14] was -0.139 (inactive); in [15], -0.248 (inactive); in experiment [16], 0.527 (inactive); in experiment [17], 1.2; in experiment [18], 1.02 (inactive); in experiment [19] it was 0.515 (inactive). Moreover, the z-score in [20] stood at 2.37.

As for `CC(C)c1nc2cc(Br)ccc2c(=O)o1`, the composite z-score was 0.432 in experiment [1]; 0.632 in experiment [6]; -0.0736 in experiment [7]; 0.0358 in the experiment with Torsin-1A (Homo sapiens) [8]; 0.244 with Torsin-1A (Homo sapiens) [9]; 0.116 in [10]. The composite z-score in experiment [12] worked out at 0.202. For the same molecule, the z-score is -0.232 (inactive) in experiment [2]; -0.523 (inactive) in [3]; -0.348 (inactive) in [4]; -0.524 (inactive) in experiment [5]; 0.537 (inactive) in experiment [11]; 2.79 (inactive) in experiment [13]. Further, the z-score in [14] was 0.153 (inactive); in [15], 0.958 (inactive); in [16], 0.303 (inactive); in [17] it was -0.228; in experiment [18], -0.421 (inactive); in [19], -0.0107 (inactive). The z-score in [20] was 0.118.

Regarding `CCOC(=O)C1=CC[C@@H](c2ccc(OC)cc2)N(S(=O)(=O)c2ccc(C)cc2)[C@H]1c1ccc(C)cc1`, the composite z-score was 0.151 in experiment [1]; 0.778 in [6]; 0.1 in experiment [7]; -0.414 in the experiment with Torsin-1A (Homo sapiens) [8]; 0.308 with Torsin-1A (Homo sapiens) [9]; -0.625 in [10]. Also, the composite z-score in experiment [12] was determined as 0.578. For the same molecule, the z-score in experiment [2] is -2.4 (inactive); in experiment [3] it was 0.12 (inactive); in [4] it was -0.415 (inactive); in experiment [5], -0.24 (inactive); in experiment [11], -1.22 (inactive); in experiment [13], 0.833 (inactive). In addition, the z-score was 0.905 (inactive) in [14]; -0.715 (inactive) in [15]; 0.68 (inactive) in experiment [16]; -0.752 in experiment [17]; 0.864 (inactive) in [18]; -0.627 (inactive) in [19]. In experiment [20], this molecule came in with a z-score of 0.0417.

Take `[N-]=[N+]=Nc1ccccc1C[C@]1(C(=O)N2CCOCC2)N=C(c2ccc(OCCCO)cc2)O[C@H]1c1ccccc1N=[N+]=[N-]`: the composite z-score in experiment [1] stood at 0.936; in experiment [6] it was 1.79; in [7], 0.0757; with Torsin-1A (Homo sapiens) [8], 1.32; in the experiment with Torsin-1A (Homo sapiens) [9] it was 0.946; in experiment [10], 1.76. The molecule further came in with a composite z-score in experiment [12] of 0.15. In addition, the z-score in experiment [2] is -4.16 (inactive); in experiment [3], -0.781 (inactive); in experiment [4] it was 0.0686 (inactive); in experiment [5] it was -2.38 (inactive); in experiment [11] it was 1.76 (inactive); in experiment [13] it was 30.7 (active). In addition, the z-score in [14] is 25.3 (active); in experiment [15], 1.18 (inactive); in experiment [16], 6.73 (inactive); in [17], 2.28; in experiment [18] it was -2.86 (inactive); in experiment [19], 0.383 (inactive). Moreover, the z-score in experiment [20] was -2.57.

These data come from PubChem BioAssay.
